# Source: PubChem BioAssay AID602478 (National Center for Advancing Translational Sciences (NCATS), 2012)
# Inconclusive results are not listed. Calls of active or inactive are those of the source. Calls follow the shape of the dose curve; as a rule, active = well fitted activation curve with a large enough effect; inconclusive = small, poorly fitted or top-dose-only effect; inactive = flat fitted curve, though single readings scatter.
# Target: Luciferin 4-monooxygenase (Photinus pyralis) (UniProt P08659)
# Assay: FLuc inhibitory activity for the follow-up compounds in a cell-based translational read-through assay (72 hour incubation)
# Conditions: GripTite 293 FLucUGA read-through, luminescence; series mostly up to 38.3 µM; activation (luciferase signal increase): at the top concentration
# Description: NCGC Assay Overview: Firefly (Photinus pyralis) luciferase is one of the most commonly used transcriptional reporters. It is considered one of the more dynamically responsive reporters - that is, responsive to changes in reporter transcription - as it requires no post-translational modifications and is enzymatically active directly after protein synthesis (Wood, 1998). With no endogenous expression in mammalian cells and without the requirement of external excitation, it offers very little background signal, thus generally providing excellent signal to background for most assays. Previous profiling work to determine the prevalence of compounds that affect FLuc enzymatic activity (PubChem AID 411) identified that ~3% of the MLSMR library (then at ~72K) inhibited FLuc (Auld et al., 2008). […] Of the compounds identified in this profile that inhibited FLuc, 151 compounds were selected for further analysis, in an effort to better understand their mode of inhibiting FLuc. The assay described here was to determine the activity of the compounds in a cell-based firefly luciferase reporter gene assay originally designed to identify compounds that enchanced translational read-through of a FLuc cDNA that contained a premature stop codon (Auld et al., 2009; Auld et al., 2010). Compounds that enhance translational read-through or compounds that stabilize FLuc intracellularly are identified as active compounds in the assay.
# NCGC Assay Protocol Summary: Reagents: Transient transfection of FlucUGA construct: TransFast Transfection Reagent (Promega #E2431); FLucUGA construct (refer to Auld et al., 2009) #GripTite 293 MSR Cell Line (Invitrogen #R795-07) #Complete growth media: DMEM (Invitrogen #11965), 10% HIFBS, 0.1mM MEM NEAA, 5mL/L pen-strep (of 5000U/mL stock), 600ug/mL Geneticin #Assay media: DMEM without phenol red (Invitrogen #21063), 5% charcoal-stripped HIFBS (Hyclone #SH30071.03), 0.1mM MEM NEAA In-house detection reagent: 300mM Tris-HCl, 300mM Trizma base, 300mM MgCl, 1% Triton-X100, 5mM DTT, 500uM Coenzyme A trilithium salt (Sigma #C3019),450uM ATP (Sigma #A7699), 1mM D-luciferin sodium salt monohydrate (Biosynth #L8240) Control compounds used were two known firefly luciferase inhibitors (3-(5-(3-chlorophenyl)-1,2,4-oxadiazol-3-yl)benzoic acid and 5-(2-fluorophenyl)-3-phenyl-1,2,4-oxadiazole), and DMSO. Assay Summary: Transient transfection of FlucUGA construct: Day 1: GripTite cells were plated in T175 flasks at a density of 1.75 x 10^7 cells/T175 flask in complete growth media without Geneticin and allowed to grow ON in a 37 degrees Celsius incubator. Day 2: Cells in T175 flask were transfected - with 10ug of DNA and 30uL Transfast in 12mL complete growth media without serum and without Geneticin for 4 hours at 37 degrees Celsius. After incubation, cells were trypsinized, spun down, and resuspended to a concentration of 3.3 x 10^5 cells/mL in assay media. 6uL of cells in assay buffer were dispensed at 2000cells/well (3.3 x 10^5 cells/mL) into Greiner solid-white TC-treated 1536-well plates using a Multidrop Combi (Thermo Fisher Scientific). Plates were incubated for one hour at 37 degree Celsius, 95% humidity, 5% CO2. These assay plates were then treated with 23nL of compound or DMSO using a Kalypsys pin tool, which allows for delivery of a 12-point titration of each compound to the assay plate, with a final compound concentration ranging from approximately ~38uM to 0.2nM. Assay plates were then incubated for 72 hours. After incubation, plates were washed three times with DPBS (7uL/well). After the third wash, 6uL of DPBS was added to each well. 3uL of 3X luciferase detection reagent was then added to each well using a flying reagent dispenser (FRD). After a 15 minute incubation to allow for cell lysis, luciferase activity was measured using a ViewLux CCD imager (PerkinElmer), with an average exposure time of 2-12 seconds.
# Luciferin 4-monooxygenase (Photinus pyralis), sequence (P08659 whole entry, looked up): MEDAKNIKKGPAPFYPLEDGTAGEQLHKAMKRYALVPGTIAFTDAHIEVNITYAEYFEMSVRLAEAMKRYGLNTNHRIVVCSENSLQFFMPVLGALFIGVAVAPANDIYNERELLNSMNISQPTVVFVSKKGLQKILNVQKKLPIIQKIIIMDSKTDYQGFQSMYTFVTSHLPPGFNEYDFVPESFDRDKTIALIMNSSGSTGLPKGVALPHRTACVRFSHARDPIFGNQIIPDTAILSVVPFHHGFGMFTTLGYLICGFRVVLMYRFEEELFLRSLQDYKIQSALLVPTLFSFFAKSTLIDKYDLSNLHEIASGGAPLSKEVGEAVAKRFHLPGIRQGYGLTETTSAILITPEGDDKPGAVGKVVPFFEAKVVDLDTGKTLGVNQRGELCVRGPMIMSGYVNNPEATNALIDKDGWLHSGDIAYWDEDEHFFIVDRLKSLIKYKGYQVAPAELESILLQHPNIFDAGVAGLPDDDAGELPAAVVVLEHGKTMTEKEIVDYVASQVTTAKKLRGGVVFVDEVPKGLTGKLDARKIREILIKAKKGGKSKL
SMILES,Potency,activation (luciferase signal increase)
Nc1ccc2nc(-c3ccccc3)sc2c1,1130 nM (active),
O=C(O)c1ccc(NC(=O)c2cc(S(=O)(=O)N3CCCCC3)c(Cl)cc2Cl)cc1,,0.522% (inactive)
COc1ccccc1C(=O)Nc1ccc(C(=O)Nc2ccccc2C(=O)O)cc1,,2.81% (inactive)
CCOc1ccc2nc(NC(=O)c3ccccc3)sc2c1,1790 nM (active),
COc1ccc(NS(=O)(=O)c2cccc(C(=O)Nc3ccccc3C(=O)O)c2)cc1,,1.98% (inactive)
COc1ccc(C(=O)Nc2cccc(C(=O)O)c2)cc1S(=O)(=O)N1CCCC1,,3.95% (inactive)
CC(C)c1ccc(C(=O)Nc2ccc(-c3nc4ccccc4s3)c(Cl)c2)cc1,,0.822% (inactive)
O=C(Nc1ccccc1C(=O)O)c1ccc(NC(=O)C2CCCO2)cc1 (stereo unspecified),,3.56% (inactive)
O=C(O)c1cccc(NC(=O)c2cccc(NC(=O)C3CCCO3)c2)c1 (stereo unspecified),,7.52% (inactive)
O=C(O)c1cccc(NC(=O)c2ccccc2NC(=O)c2ccco2)c1,,10.3% (inactive)
O=C(Cc1ccccc1)Nc1ccccc1C(=O)Nc1ccc(C(=O)O)cc1,,9.41% (inactive)
O=C(O)c1cccc(NC(=O)c2ccc(Cl)c(S(=O)(=O)N3CCCCCC3)c2)c1,283 nM (active),
O=C(Nc1ccccc1C(=O)O)c1cccc(NC(=O)c2ccccc2Br)c1,,6.23% (inactive)
COc1ccc2nc(NC(=O)c3ccco3)sc2c1,634 nM (active),
CCOc1ccc2nc(NC(=O)c3ccoc3C)sc2c1,449 nM (active),
Cc1ccc(C(=O)O/N=C(\N)c2ccccn2)cc1,2250 nM (active),
